Assays:
Test in all cases: DAPPL (digital affinity profiling via proximity ligation, sequencing); 10 mM Tris-HCl pH 7.5, 50 mM NaCl, 1 mM DTT, 4% glycerol, room temperature, 30 min; GST-TFs on glutathione beads, 16-mer random dsDNA library, 0.1% formaldehyde crosslink after washing; high values mean tight binding
FEV = target: T1, FEV (Homo sapiens, UniProt Q99581 1-238); conditions: protein: recombinant; tags: N-terminal GST; dsDNA, one strand shown
T1 sequence: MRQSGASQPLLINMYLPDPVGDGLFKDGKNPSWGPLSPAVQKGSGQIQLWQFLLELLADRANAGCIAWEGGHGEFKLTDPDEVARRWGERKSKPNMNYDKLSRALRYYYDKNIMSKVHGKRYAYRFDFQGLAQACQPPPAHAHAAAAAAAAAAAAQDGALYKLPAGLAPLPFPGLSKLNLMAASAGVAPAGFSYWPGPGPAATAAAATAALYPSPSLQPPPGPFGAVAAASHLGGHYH
How it was run: (§1)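 Binding signal is each hexamer's read frequency for a factor divided by its frequency in the tag-only sample. The factors were GST-fused human transcription factors from yeast, captured on glutathione beads, DNA-barcoded and pooled with that sample. Pools were incubated with 200 nmole of a random double-stranded 16-mer DNA library in Tris/NaCl/DTT/glycerol buffer at room temperature for 30 min, then washed, crosslinked with 0.1% formaldehyde, proximity-ligated with BsaI/T4 ligase (1 h, 37 °C), PCR-amplified and sequenced on an Illumina NextSeq500.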

ETV5 = ETV5 (Homo sapiens, UniProt P41161 1-510); conditions: protein: recombinant; tags: N-terminal GST; dsDNA, one strand shown
How it was run: as §1

HSF1 = HSF1 (Homo sapiens, UniProt Q00613 1-529); conditions: protein: recombinant; tags: N-terminal GST; chain copies: 3; dsDNA, one strand shown
How it was run: as §1

SPIC = target: T2, SPIC (Homo sapiens, UniProt Q8N5J4 1-248); conditions: protein: recombinant; tags: N-terminal GST; dsDNA, one strand shown
T2 sequence: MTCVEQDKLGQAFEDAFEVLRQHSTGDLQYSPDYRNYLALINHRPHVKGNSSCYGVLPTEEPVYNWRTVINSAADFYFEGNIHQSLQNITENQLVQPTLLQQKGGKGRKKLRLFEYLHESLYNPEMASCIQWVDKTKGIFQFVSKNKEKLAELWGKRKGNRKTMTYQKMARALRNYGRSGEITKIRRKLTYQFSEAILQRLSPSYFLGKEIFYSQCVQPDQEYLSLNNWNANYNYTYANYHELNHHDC
How it was run: as §1

ELF4 = ELF4 (Homo sapiens, UniProt Q99607 1-663); conditions: protein: recombinant; tags: N-terminal GST; dsDNA, one strand shown
How it was run: as §1

ELK4 = target: T3, ELK4 (Homo sapiens, UniProt P28324-2 1-405); conditions: protein: recombinant; tags: N-terminal GST; dsDNA, one strand shown
T3 sequence: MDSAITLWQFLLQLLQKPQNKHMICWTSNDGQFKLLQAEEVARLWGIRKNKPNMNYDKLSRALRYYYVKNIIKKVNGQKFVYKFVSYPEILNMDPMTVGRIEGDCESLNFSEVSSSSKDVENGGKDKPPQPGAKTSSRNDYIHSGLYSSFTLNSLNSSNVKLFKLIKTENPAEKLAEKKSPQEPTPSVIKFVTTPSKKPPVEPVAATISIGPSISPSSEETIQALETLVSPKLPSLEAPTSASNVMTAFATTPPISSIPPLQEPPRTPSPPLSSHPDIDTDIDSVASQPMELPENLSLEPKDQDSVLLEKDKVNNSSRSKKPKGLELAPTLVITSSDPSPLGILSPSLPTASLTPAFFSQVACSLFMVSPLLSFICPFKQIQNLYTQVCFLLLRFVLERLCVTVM
How it was run: as §1

ETV2 = target: T4, ETV2 (Homo sapiens, UniProt O00321 1-342); conditions: protein: recombinant; tags: N-terminal GST; dsDNA, one strand shown
T4 sequence: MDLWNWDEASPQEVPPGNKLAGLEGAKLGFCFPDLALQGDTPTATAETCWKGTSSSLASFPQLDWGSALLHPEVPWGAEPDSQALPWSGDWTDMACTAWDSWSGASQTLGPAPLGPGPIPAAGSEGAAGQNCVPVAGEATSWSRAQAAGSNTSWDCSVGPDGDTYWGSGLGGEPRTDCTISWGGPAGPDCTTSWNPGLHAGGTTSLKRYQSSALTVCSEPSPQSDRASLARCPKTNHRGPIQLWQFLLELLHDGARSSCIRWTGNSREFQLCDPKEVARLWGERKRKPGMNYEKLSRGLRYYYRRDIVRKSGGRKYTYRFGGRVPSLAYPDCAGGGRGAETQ
How it was run: as §1

ELF3 = target: T5, ELF3 (Homo sapiens, UniProt P78545 1-371); conditions: protein: recombinant; tags: N-terminal GST; dsDNA, one strand shown
T5 sequence: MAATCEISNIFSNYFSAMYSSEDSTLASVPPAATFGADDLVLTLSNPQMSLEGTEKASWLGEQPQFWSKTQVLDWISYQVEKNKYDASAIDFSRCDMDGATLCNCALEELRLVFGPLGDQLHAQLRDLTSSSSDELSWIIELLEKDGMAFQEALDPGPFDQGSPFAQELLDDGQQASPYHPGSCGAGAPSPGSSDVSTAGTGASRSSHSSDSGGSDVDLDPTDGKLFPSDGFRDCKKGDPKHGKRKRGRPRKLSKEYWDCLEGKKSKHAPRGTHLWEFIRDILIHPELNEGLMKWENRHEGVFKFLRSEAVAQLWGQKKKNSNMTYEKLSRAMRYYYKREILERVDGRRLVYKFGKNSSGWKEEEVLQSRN
How it was run: as §1

CRX = CRX (Homo sapiens, UniProt O43186 1-299); conditions: protein: recombinant; tags: N-terminal GST; dsDNA, one strand shown
How it was run: as §1

ETV1 = ETV1 (Homo sapiens, UniProt P50549 1-477); conditions: protein: recombinant; tags: N-terminal GST; dsDNA, one strand shown
How it was run: as §1

ERF = target: T6, ERF (Homo sapiens, UniProt P50548 1-548); conditions: protein: recombinant; tags: N-terminal GST; dsDNA, one strand shown
T6 sequence: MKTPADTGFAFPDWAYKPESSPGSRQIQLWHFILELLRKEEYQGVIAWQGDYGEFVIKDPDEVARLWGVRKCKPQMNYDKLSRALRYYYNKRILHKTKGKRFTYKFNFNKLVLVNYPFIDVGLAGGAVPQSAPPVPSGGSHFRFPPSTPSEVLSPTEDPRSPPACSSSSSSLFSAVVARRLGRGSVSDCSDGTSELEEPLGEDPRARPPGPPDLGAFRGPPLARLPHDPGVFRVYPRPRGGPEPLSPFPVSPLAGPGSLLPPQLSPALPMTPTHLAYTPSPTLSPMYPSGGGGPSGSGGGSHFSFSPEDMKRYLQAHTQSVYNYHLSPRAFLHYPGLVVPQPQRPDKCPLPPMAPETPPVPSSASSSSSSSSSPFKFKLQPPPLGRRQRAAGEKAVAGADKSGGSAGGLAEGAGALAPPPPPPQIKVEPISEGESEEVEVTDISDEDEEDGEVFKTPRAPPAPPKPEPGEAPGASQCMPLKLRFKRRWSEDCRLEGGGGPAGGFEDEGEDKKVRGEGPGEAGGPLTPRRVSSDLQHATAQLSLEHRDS
How it was run: as §1

ETV3L = target: T7, ETV3L (Homo sapiens, UniProt Q6ZN32 1-361); conditions: protein: recombinant; tags: N-terminal GST; dsDNA, one strand shown
T7 sequence: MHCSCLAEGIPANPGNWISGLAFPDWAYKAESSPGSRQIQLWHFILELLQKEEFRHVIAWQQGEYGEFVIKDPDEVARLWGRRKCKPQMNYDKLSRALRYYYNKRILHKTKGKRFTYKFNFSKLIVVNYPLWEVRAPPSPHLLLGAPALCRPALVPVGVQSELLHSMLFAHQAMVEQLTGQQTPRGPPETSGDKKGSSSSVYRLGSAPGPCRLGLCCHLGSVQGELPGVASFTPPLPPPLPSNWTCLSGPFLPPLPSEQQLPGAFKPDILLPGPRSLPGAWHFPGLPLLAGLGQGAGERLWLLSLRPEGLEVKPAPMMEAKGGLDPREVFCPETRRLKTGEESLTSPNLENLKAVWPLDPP
How it was run: as §1

ETS2 = target: T8, ETS2 (Homo sapiens, UniProt P15036 1-469); conditions: protein: recombinant; tags: N-terminal GST; dsDNA, one strand shown
T8 sequence: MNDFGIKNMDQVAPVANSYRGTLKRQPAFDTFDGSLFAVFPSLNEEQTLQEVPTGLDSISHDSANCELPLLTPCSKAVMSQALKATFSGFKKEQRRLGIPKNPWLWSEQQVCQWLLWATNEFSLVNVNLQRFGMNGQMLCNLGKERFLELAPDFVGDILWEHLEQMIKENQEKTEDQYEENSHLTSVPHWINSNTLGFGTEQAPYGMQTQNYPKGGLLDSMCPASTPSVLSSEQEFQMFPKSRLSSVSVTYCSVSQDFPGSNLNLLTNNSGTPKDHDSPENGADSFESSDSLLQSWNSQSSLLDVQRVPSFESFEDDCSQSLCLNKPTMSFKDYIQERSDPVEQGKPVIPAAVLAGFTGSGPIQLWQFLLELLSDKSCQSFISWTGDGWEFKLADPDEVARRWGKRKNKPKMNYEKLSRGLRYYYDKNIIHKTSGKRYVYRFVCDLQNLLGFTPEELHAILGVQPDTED
How it was run: as §1

SPDEF = target: T9, SPDEF (Homo sapiens, UniProt O95238 1-335); conditions: protein: recombinant; tags: N-terminal GST; dsDNA, one strand shown
T9 sequence: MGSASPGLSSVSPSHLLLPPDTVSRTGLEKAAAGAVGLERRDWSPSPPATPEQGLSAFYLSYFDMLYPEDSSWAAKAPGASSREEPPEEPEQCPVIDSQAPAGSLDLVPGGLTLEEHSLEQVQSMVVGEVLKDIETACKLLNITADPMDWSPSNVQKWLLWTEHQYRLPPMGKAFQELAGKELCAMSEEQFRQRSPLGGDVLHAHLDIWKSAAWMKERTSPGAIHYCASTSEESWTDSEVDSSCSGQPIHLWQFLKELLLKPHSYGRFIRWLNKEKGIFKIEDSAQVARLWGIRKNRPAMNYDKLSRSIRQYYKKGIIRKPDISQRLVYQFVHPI
How it was run: as §1

ETV7 = target: T10, ETV7 (Homo sapiens, UniProt Q9Y603 1-341); conditions: protein: recombinant; tags: N-terminal GST; dsDNA, one strand shown
T10 sequence: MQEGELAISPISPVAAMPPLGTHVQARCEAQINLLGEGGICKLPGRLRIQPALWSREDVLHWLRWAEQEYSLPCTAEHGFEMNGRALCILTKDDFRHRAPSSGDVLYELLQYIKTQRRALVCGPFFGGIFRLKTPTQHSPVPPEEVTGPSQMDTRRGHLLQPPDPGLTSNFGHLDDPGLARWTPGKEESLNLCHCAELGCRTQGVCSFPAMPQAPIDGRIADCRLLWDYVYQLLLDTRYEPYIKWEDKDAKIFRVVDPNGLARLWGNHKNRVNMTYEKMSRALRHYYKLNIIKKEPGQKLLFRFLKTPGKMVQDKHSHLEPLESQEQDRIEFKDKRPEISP
How it was run: as §1

ELF5 = target: T11, ELF5 (Homo sapiens, UniProt Q9UKW6-2 1-255); conditions: protein: recombinant; tags: N-terminal GST; dsDNA, one strand shown
T11 sequence: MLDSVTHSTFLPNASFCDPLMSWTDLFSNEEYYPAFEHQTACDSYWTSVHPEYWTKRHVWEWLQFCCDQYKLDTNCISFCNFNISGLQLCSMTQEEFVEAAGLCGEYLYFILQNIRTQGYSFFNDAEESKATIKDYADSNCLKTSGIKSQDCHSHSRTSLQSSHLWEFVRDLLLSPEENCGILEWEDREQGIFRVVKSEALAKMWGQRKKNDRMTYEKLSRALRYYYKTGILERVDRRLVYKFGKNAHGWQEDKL
How it was run: as §1

ETV3 = target: T12, ETV3 (Homo sapiens, UniProt P41162-2 1-143); conditions: protein: recombinant; tags: N-terminal GST; dsDNA, one strand shown
T12 sequence: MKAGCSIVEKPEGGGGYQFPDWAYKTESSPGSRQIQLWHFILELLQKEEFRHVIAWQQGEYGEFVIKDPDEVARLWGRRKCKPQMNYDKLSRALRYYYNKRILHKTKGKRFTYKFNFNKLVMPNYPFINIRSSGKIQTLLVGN
How it was run: as §1

ETV6 = ETV6 (Homo sapiens, UniProt P41212 1-452); conditions: protein: recombinant; tags: N-terminal GST; dsDNA, one strand shown
How it was run: as §1

Sequence of ELF4 (Q99607 whole entry): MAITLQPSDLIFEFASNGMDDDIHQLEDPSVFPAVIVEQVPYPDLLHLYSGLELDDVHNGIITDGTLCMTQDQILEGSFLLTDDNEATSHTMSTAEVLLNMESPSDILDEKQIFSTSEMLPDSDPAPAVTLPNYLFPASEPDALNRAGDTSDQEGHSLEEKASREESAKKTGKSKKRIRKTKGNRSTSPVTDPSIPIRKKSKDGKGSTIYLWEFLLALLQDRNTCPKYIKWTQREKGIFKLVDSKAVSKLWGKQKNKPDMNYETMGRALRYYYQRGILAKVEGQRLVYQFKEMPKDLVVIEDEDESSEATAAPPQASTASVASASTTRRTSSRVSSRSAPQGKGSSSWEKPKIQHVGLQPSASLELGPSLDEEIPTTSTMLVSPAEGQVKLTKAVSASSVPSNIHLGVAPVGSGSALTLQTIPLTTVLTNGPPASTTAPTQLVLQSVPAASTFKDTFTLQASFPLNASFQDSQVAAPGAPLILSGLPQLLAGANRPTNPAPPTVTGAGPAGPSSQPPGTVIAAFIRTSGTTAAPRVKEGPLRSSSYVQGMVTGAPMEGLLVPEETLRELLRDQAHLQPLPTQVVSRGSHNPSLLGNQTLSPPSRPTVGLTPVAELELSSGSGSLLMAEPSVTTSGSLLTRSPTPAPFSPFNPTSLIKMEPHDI
Sequence of ETV1 (P50549 whole entry): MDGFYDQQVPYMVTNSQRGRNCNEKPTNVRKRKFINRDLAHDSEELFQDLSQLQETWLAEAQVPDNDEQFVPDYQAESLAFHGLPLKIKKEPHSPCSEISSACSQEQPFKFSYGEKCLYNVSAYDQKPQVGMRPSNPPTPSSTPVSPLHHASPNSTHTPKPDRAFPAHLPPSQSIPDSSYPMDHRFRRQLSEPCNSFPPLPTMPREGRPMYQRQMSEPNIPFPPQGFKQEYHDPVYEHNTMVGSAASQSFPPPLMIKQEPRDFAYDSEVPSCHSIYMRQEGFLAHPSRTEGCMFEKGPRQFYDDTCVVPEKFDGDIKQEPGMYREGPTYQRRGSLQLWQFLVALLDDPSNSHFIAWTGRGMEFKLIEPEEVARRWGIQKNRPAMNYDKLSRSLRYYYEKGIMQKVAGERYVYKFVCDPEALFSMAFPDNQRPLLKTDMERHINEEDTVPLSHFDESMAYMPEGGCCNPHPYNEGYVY
Sequence of ETV6 (P41212 whole entry): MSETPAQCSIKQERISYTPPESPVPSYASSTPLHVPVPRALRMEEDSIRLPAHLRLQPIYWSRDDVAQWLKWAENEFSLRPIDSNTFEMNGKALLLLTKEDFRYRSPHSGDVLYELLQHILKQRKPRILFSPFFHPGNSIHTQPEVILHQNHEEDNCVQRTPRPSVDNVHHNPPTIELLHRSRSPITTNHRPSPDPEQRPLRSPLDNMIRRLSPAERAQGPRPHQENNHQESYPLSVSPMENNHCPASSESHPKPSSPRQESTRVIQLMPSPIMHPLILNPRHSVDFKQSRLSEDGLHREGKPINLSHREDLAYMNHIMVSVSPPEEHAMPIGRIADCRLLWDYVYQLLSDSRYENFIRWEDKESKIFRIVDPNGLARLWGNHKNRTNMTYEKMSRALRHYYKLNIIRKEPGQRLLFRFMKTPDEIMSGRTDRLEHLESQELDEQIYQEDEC
Sequence of CRX (O43186 whole entry): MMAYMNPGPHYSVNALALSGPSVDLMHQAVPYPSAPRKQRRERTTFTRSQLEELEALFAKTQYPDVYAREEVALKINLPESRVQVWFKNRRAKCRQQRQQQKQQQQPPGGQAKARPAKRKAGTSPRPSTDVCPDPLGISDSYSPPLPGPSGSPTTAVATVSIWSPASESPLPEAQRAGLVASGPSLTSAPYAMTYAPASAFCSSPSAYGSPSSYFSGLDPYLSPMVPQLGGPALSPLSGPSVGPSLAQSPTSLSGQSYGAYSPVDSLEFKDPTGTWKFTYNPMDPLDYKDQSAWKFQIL
Sequence of HSF1 (Q00613 whole entry): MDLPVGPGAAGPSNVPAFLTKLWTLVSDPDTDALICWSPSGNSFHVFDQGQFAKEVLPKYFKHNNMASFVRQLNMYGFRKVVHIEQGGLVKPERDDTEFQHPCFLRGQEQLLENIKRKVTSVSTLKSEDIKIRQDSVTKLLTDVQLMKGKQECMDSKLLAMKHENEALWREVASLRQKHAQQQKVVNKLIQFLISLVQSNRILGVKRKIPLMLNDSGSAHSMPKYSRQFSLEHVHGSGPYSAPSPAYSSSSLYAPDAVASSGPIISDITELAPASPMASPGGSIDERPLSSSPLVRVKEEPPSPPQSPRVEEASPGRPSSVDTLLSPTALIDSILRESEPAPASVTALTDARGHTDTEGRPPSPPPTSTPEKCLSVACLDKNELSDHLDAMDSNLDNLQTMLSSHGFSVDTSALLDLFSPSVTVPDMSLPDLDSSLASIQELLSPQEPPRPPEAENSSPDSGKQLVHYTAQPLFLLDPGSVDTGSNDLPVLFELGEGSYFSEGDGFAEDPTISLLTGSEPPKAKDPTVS
Sequence of ETV5 (P41161 whole entry): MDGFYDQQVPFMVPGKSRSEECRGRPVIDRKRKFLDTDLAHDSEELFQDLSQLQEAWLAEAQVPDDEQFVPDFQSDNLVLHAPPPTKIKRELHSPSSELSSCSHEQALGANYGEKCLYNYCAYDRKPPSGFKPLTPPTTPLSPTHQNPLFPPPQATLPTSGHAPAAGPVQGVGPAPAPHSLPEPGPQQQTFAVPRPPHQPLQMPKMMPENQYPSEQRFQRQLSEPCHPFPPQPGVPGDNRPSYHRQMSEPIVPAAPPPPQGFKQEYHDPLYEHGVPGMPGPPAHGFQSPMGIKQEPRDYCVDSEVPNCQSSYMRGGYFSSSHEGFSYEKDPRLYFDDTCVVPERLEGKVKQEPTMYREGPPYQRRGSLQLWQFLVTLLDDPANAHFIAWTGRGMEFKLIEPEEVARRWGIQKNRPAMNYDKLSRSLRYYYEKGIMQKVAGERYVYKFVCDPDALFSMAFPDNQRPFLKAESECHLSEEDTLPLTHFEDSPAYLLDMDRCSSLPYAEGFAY

## CACTCT
FEV
  binding signal: 1.24 fold enrichment (6-mer frequency, TF over GST control)
ETV5
  binding signal: 1.29 fold enrichment (6-mer frequency, TF over GST control)
HSF1
  binding signal: 1.24 fold enrichment (6-mer frequency, TF over GST control)
SPIC
  binding signal: 1.22 fold enrichment (6-mer frequency, TF over GST control)
ELF4
  binding signal: 1.22 fold enrichment (6-mer frequency, TF over GST control)
ELK4
  binding signal: 1.58 fold enrichment (6-mer frequency, TF over GST control)
ETV2
  binding signal: 1.37 fold enrichment (6-mer frequency, TF over GST control)
ELF3
  binding signal: 1.4 fold enrichment (6-mer frequency, TF over GST control)
CRX
  binding signal: 1.08 fold enrichment (6-mer frequency, TF over GST control)
ETV1
  binding signal: 1.33 fold enrichment (6-mer frequency, TF over GST control)
ERF
  binding signal: 1.37 fold enrichment (6-mer frequency, TF over GST control)
ETV3L
  binding signal: 1.29 fold enrichment (6-mer frequency, TF over GST control)
ETS2
  binding signal: 1.27 fold enrichment (6-mer frequency, TF over GST control)
SPDEF
  binding signal: 1.14 fold enrichment (6-mer frequency, TF over GST control)
ETV7
  binding signal: 1.19 fold enrichment (6-mer frequency, TF over GST control)
ELF5
  binding signal: 1.18 fold enrichment (6-mer frequency, TF over GST control)
ETV3
  binding signal: 1.43 fold enrichment (6-mer frequency, TF over GST control)
ETV6
  binding signal: 1.23 fold enrichment (6-mer frequency, TF over GST control)
